Measurements: PubChem BioAssay AID1159580 (chemical genetic matrix, 2015)
Several values for one entry are separate records, joined by “and”; a condition that tells them apart may be missing. Equal values may be shown once. Out of some 5,500 compounds screened, about 2,000 (36%) were called active. About 18% were inconclusive and are not listed. Rule as the data show it: active = normalized growth mostly below about 0.91 (no sharp cut-off); inconclusive = no clear call, values can overlap the other calls; inactive = mostly above about 0.92. The list shows a part of the results.

Assay: chemical genetic growth profiling, strain panel (AID 1159580);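 also: tested at 20 µM; growth read once vehicle control cultures reached saturation at 30 °C; 1 = growth at the plate median or of vehicle wells; lower values mean less growth of the strain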
Settings: S. cerevisiae deletion strains, growth OD

Measured: normalized growth

N[C@@H]1[C@@H](O)[C@H](O)[C@@H](CO)O[C@H]1O
inactive: locus YAL021C, strain ccr4, stronger effect = lower value 1.03 | locus YAL026C, strain drs2, stronger effect = lower value 1.01 | locus YAL030W, strain snc1, stronger effect = lower value 1.02 | locus YBL061C, strain skt5, stronger effect = lower value 1.03 | locus YBR009C, strain hhf1, stronger effect = lower value 1.02 | locus YBR021W, strain FUR4, stronger effect = lower value 1.01 | locus YBR023C, strain chs3, stronger effect = lower value 1.02 | locus YBR171W, strain sec66, stronger effect = lower value 1.04 | locus YBR229C, strain ROT2, stronger effect = lower value 1.01 | locus YBR231C, strain swc5, stronger effect = lower value 1.02 | locus YBR279W, strain paf1, stronger effect = lower value 1.03 | locus YCL011C, strain gbp2, stronger effect = lower value 1.02 | locus YCL016C, strain dcc1, stronger effect = lower value 1.02 | locus YCL029C, strain bik1, stronger effect = lower value 0.998 | locus YCL061C, strain MRC1, stronger effect = lower value 1.03 | locus YCL069W, strain vba3, stronger effect = lower value 1.02 | locus YCR088W, strain abp1, stronger effect = lower value 1.02 | locus YDL005C, strain med2, stronger effect = lower value 1.02 | locus YDL035C, strain GPR1, stronger effect = lower value 1 | locus YDL040C, strain nat1, stronger effect = lower value 1.01 | locus YDL074C, strain BRE1, stronger effect = lower value 1 | locus YDL101C, strain DUN1, stronger effect = lower value 1.01 | locus YDL185W, strain tfp1, stronger effect = lower value 1.01 | locus YDL192W, strain arf1, stronger effect = lower value 1.02 | locus YDR001C, strain nth1, stronger effect = lower value 1.02 | locus YDR069C, strain doa4, stronger effect = lower value 1.02 | locus YDR101C, strain arx1, stronger effect = lower value 0.975 | locus YDR137W, strain rgp1, stronger effect = lower value 1.03 | locus YDR150W, strain NUM1, stronger effect = lower value 1 | locus YDR159W, strain sac3, stronger effect = lower value 1.03 | locus YDR162C, strain NBP2, stronger effect = lower value 1 | locus YDR195W, strain ref2 1.04 | locus YDR297W, strain sur2, stronger effect = lower value 1.01 | locus YDR318W, strain mcm21, stronger effect = lower value 1 | locus YDR334W, strain swr1, stronger effect = lower value 1.02 | locus YDR335W, strain msn5, stronger effect = lower value 1.03 | locus YDR388W, stronger effect = lower value 1 | locus YDR392W, strain spt3, stronger effect = lower value 1 | locus YDR502C, strain sam2, stronger effect = lower value 1.01 | locus YEL003W, strain gim4, stronger effect = lower value 1.02 | locus YEL037C, strain rad23, stronger effect = lower value 1.02 | locus YEL061C, strain CIN8 (second series), stronger effect = lower value 1.02 | locus YEL061C, strain CIN8, stronger effect = lower value 1.02 | locus YER015W, strain faa2, stronger effect = lower value 1.03 | locus YER016W, strain bim1, stronger effect = lower value 1.01 | locus YER110C, stronger effect = lower value 1 | locus YER111C, strain swi4, stronger effect = lower value 1.03 | locus YER155C, strain BEM2 (second series), stronger effect = lower value 1.05 | locus YER155C, strain BEM2, stronger effect = lower value 1 | locus YER167W, strain BCK2, stronger effect = lower value 1.01 | locus YFR010W, strain ubp6, stronger effect = lower value 1.01 | locus YGL078C, strain dbp3, stronger effect = lower value 1.01 | locus YGL086W, strain mad1, stronger effect = lower value 0.999 | locus YGL167C, strain pmr1, stronger effect = lower value 1.03 | locus YGL173C, strain kem1, stronger effect = lower value 1.03 | locus YGL227W, strain vid30, stronger effect = lower value 1.02 | locus YGL240W, strain doc1, stronger effect = lower value 1.04 | locus YGL248W, strain PDE1, stronger effect = lower value 1.01 | locus YGL253W, strain hxk2, stronger effect = lower value 1.02 | locus YGR078C, strain PAC10, stronger effect = lower value 1 | locus YGR135W, strain pre9, stronger effect = lower value 1.05 | locus YGR229C, strain SMI1, stronger effect = lower value 1 | locus YGR252W, strain gcn5, stronger effect = lower value 1.01 | locus YHR013C, strain ard1, stronger effect = lower value 1.06 | locus YHR027C, strain rpn1, stronger effect = lower value 1.06 | locus YHR030C, strain SLT2, stronger effect = lower value 1 and 0.98 | locus YHR079C, strain IRE1 (second series), stronger effect = lower value 1.01 | locus YHR079C, strain IRE1, stronger effect = lower value 0.968 | locus YHR094C, strain hxt1, stronger effect = lower value 0.998 | locus YHR129C, strain ARP1, stronger effect = lower value 0.994 | locus YHR142W, strain chs7, stronger effect = lower value 1.01 | locus YHR200W, strain rpn10, stronger effect = lower value 1.01 | locus YIL066C, strain RNR3, stronger effect = lower value 1 | locus YIL073C, strain SPO22, stronger effect = lower value 1.04 | locus YIL125W, strain kgd1, stronger effect = lower value 1.01 | locus YIR030C, strain dcg1, stronger effect = lower value 1.01 | locus YJL092W, strain hpr5, stronger effect = lower value 1.03 | locus YJL095W, strain BCK1 (second series), stronger effect = lower value 1.01 | locus YJL095W, strain BCK1, stronger effect = lower value 1.01 and 0.986 | locus YJL115W, strain asf1, stronger effect = lower value 1.03 | locus YJL129C, strain trk1, stronger effect = lower value 1.04 | locus YJL134W, strain LCB3, stronger effect = lower value 1.01 | locus YJL154C, strain vps35, stronger effect = lower value 1.02 | locus YJL164C, strain tpk1, stronger effect = lower value 1.04 | locus YJL166W, strain qcr8, stronger effect = lower value 1.03 | locus YJL168C, strain set2, stronger effect = lower value 1 | locus YJL187C, strain SWE1 (second series), stronger effect = lower value 1 | locus YJL187C, strain SWE1, stronger effect = lower value 1.01 | locus YJR043C, strain POL32, stronger effect = lower value 0.992 | locus YJR066W, strain TOR1, stronger effect = lower value 0.937 | locus YJR075W, strain HOC1, stronger effect = lower value 1 | locus YKL009W, strain mrt4, stronger effect = lower value 1.01 | locus YKL068W, stronger effect = lower value 1 | locus YKL085W, strain MDH1 (second series), stronger effect = lower value 1.01 | locus YKL085W, strain MDH1, stronger effect = lower value 1.01 | locus YKL160W, strain elf1, stronger effect = lower value 1.04 | locus YKR001C, strain vps1, stronger effect = lower value 0.993 | locus YKR026C, strain gcn3, stronger effect = lower value 1.02 | locus YKR091W, strain srl3, stronger effect = lower value 1.02 | locus YLL001W, strain dnm1, stronger effect = lower value 1.03 | locus YLL026W, stronger effect = lower value 1.01 | locus YLL041C, strain sdh2, stronger effect = lower value 1.01 | locus YLR027C, strain aat2, stronger effect = lower value 1.01 | locus YLR039C, strain RIC1, stronger effect = lower value 1.05 | locus YLR058C, strain SHM2, stronger effect = lower value 1.01 | locus YLR102C, strain apc9, stronger effect = lower value 1 | locus YLR113W, strain HOG1, stronger effect = lower value 0.985 | locus YLR221C, strain rsa3, stronger effect = lower value 1.03 | locus YLR258W, strain gsy2, stronger effect = lower value 1.02 | locus YLR262C, strain YPT6 (second series), stronger effect = lower value 1.06 | locus YLR262C, strain YPT6, stronger effect = lower value 1.02 | locus YLR268W, strain sec22, stronger effect = lower value 1.01 | locus YLR320W, strain mms22, stronger effect = lower value 1.05 | locus YLR330W, strain CHS5, stronger effect = lower value 1 | locus YLR342W, strain FKS1 (second series), stronger effect = lower value 1.01 | locus YLR342W, strain FKS1, stronger effect = lower value 1.02 | locus YLR357W, strain rsc2, stronger effect = lower value 1.05 | locus YLR370C, strain arc18, stronger effect = lower value 1.02 | locus YLR371W, strain rom2, stronger effect = lower value 0.991 | locus YLR384C, strain iki3, stronger effect = lower value 1.03 | locus YLR418C, strain cdc73, stronger effect = lower value 1.01 | locus YML016C, strain PPZ1, stronger effect = lower value 1 | locus YML032C, strain rad52, stronger effect = lower value 0.994 | locus YML120C, strain ndi1, stronger effect = lower value 1.03 | locus YML124C, strain tub3, stronger effect = lower value 1.01 | locus YMR058W, strain fet3, stronger effect = lower value 1.02 | locus YMR078C, strain ctf18, stronger effect = lower value 1.01 | locus YMR125W, strain sto1, stronger effect = lower value 1.04 | locus YMR129W, stronger effect = lower value 1.01 | locus YMR205C, strain PFK2, stronger effect = lower value 1.04 | locus YMR223W, strain ubp8, stronger effect = lower value 1.02 | locus YMR231W, strain pep5, stronger effect = lower value 1.02 | locus YMR307W, strain GAS1, stronger effect = lower value 1.01 | locus YNL067W, strain RPL9B, stronger effect = lower value 1.01 | locus YNL071W, strain lat1, stronger effect = lower value 1.03 | locus YNL183C, strain NPR1, stronger effect = lower value 0.962 | locus YNL209W, strain ssb2, stronger effect = lower value 1.01 | locus YNL233W, strain BNI4, stronger effect = lower value 1.01 | locus YNL248C, strain rpa49, stronger effect = lower value 1.03 | locus YNL250W, strain rad50, stronger effect = lower value 1.05 | locus YNL271C, strain bni1, stronger effect = lower value 1.02 | locus YNL298W, strain CLA4, stronger effect = lower value 1.01 | locus YNL307C, strain MCK1, stronger effect = lower value 1.01 | locus YNL322C, strain KRE1 (second series), stronger effect = lower value 1.04 | locus YNL322C, strain KRE1, stronger effect = lower value 1 | locus YNR049C, strain mso1, stronger effect = lower value 1.02 | locus YNR052C, strain pop2, stronger effect = lower value 1.01 | locus YOL006C, strain TOP1, stronger effect = lower value 1.05 | locus YOL012C, strain htz1 0.886 | locus YOL147C, strain pex11, stronger effect = lower value 1.01 | locus YOR001W, strain rrp6, stronger effect = lower value 1.04 | locus YOR061W, strain CKA2, stronger effect = lower value 1 | locus YOR069W, strain VPS5, stronger effect = lower value 1.01 | locus YOR070C, strain gyp1, stronger effect = lower value 1.03 | locus YOR080W, strain dia2, stronger effect = lower value 1.04 | locus YOR083W, strain WHI5, stronger effect = lower value 1.04 | locus YOR106W, strain vam3, stronger effect = lower value 1.06 | locus YOR136W, strain idh2, stronger effect = lower value 1.01 | locus YOR144C, strain elg1, stronger effect = lower value 1 | locus YOR184W, strain ser1, stronger effect = lower value 1.01 | locus YOR231W, strain MKK1, stronger effect = lower value 1 | locus YOR265W, strain rbl2, stronger effect = lower value 1.06 | locus YOR270C, strain vph1, stronger effect = lower value 1.08 | locus YOR290C, strain snf2, stronger effect = lower value 0.979 | locus YOR316C, strain cot1, stronger effect = lower value 1.01 | locus YPL051W, strain arl3, stronger effect = lower value 1.03 | locus YPL078C, strain atp4, stronger effect = lower value 1.03 | locus YPL106C, strain sse1, stronger effect = lower value 1.03 | locus YPL240C, strain hsp82, stronger effect = lower value 1.02 | locus YPL256C, strain CLN2, stronger effect = lower value 0.985 | locus YPR119W, strain clb2, stronger effect = lower value 1.01 | locus YPR141C, strain kar3, stronger effect = lower value 1.01 | locus YPR163C, strain tif3, stronger effect = lower value 1.01 | locus YPR167C, strain met16, stronger effect = lower value 1.01 | strain wtn01, stronger effect = lower value 1.02
